IP6K1 inh: Primary qHTS assay for small molecule inhibitors of Inositol hexaphosphate kinase 1 (IP6K1) | 140,000 compounds, 0.81% hits | AID 1645851, 2021 | IP6K1 kinase, ADP-Glo luminescence, 2 h; hits give low values | activity change, % (series mostly up to about 58 µM); in the data active = activity change below about -25%; also: % is scaled to controls: 0 for no effect and ±100 for the full control effect
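ADP-Glo luminescence measures ADP made by human IP6K1 during a 2 h RT reaction with ATP/IP6 (mix at 1.3 mM/130 uM); top library doses 57.5 and 19.1 uM final.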
SNCA viab count: GF-AFC viability counterscreen for inhibitors of alpha-synuclein gene (SNCA) expression; HEK-293-SNCA-luc viability, GF-AFC fluorescence, 24 h; Potency, µM (doses to about 57.1 µM), without a hit: top-dose activity change, negative = cytotoxicity, actives largely listed as cytotoxic; 150,000 compounds, 0.12% hits;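 also: potency is read from the fitted curve at half-maximal effect; 0% = DMSO-treated cells and -100% = medium-only wells without cells; nearly all actives have a fitted effect of over 30% in size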
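HEK-293-SNCA-luc cells (1500/well) plated 24 h, then exposed 24 h to a dilution series; GF-AFC added 30 min at 37C, fluorescence 405/540 nm; normalised to medium-only and DMSO wells, Hill fit.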
SNCA expr inh: Primary qHTS assay for inhibitors of alpha-synuclein gene (SNCA) expression; 140,000 compounds, 0.17% hits; Potency, µM (titrated, usually from 57.2 µM), inactives show top-dose activity change, negative = inhibition, usual class: inhibitors; HEK-293 SNCA-luciferase knock-in, luminescence, 24 h; AID 1671194, 2021;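 also: potency is read from the fitted curve at half-maximal effect; plate controls were DMSO cells for no effect and cell-free wells for full effect; nearly all actives have a fitted effect of over 45% in size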
KDM5B inh: Primary screen for KDM5B Histone Demethylases FDH-coupled qHTS | 220,000 compounds, 2.6% hits | AID 1347165, 2019 | KDM5B demethylase, FDH-coupled NADH fluorescence (FDH is formaldehyde dehydrogenase) | Potency, µM (titrated, usually from 57.7 µM), usual class: inhibitors; also: potency is read from the fitted curve at half-maximal effect; 0% is about no effect; nearly all actives have a fitted effect of over 70% in size
Target sequence (Q9UGL1 whole entry, looked up): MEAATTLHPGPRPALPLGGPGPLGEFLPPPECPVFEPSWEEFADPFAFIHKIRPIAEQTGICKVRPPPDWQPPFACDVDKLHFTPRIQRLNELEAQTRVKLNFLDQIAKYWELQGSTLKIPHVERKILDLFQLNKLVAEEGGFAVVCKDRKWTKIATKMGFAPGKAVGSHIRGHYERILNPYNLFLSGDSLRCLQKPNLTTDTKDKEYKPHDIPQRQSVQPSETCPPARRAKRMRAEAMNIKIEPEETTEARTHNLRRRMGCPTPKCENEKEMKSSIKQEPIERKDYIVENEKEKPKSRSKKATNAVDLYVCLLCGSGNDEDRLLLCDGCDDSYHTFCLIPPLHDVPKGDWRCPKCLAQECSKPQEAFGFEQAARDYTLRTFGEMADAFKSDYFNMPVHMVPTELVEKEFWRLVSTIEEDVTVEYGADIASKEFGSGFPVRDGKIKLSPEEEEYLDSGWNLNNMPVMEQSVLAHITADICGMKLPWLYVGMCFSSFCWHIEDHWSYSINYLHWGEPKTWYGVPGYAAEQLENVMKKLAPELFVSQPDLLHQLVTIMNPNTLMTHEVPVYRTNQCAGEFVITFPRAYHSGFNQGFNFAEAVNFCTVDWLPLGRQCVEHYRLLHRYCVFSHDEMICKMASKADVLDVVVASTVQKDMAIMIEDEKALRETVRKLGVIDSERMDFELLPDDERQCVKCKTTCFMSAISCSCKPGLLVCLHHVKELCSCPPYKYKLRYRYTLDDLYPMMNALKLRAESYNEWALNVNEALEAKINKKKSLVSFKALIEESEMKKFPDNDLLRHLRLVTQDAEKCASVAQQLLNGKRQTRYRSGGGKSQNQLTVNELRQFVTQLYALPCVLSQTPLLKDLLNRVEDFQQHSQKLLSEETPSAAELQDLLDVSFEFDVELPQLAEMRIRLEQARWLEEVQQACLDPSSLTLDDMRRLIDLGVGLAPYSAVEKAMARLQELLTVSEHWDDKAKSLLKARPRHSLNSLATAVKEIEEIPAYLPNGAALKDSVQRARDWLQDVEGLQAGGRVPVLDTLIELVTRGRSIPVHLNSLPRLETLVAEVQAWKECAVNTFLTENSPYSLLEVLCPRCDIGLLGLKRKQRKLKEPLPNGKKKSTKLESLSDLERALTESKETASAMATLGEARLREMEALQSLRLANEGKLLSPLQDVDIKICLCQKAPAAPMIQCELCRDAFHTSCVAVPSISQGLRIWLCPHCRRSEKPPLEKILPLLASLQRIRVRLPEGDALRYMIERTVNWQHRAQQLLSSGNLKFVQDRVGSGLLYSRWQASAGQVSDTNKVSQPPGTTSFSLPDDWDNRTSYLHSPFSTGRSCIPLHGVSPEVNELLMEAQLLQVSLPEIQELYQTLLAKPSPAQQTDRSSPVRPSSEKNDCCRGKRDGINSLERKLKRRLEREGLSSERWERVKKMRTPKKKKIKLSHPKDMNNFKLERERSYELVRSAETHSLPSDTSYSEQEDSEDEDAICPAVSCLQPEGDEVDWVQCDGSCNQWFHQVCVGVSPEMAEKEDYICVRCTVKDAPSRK
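Compound dilutions met 200 nM (final) KDM5BΔAP for 10 min at room temperature before substrate addition. The substrate mix held 12.5 µM H3K4me3 with cofactors 25 µM α-ketoglutarate and 50 µM Fe²⁺. NADH signal gain over 30 min defined activity.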
An asterisk follows results filed as active; i = inactive; u = inconclusive; x = not tested or not shown; [ ] = another dose, or the depositor's remark. An excerpt weighted towards active compounds, which were near 2.9% of everything screened. Unless noted, calls follow the shape of the dose curve; as a rule, active = well fitted curve in the direction sought with a large enough effect; inconclusive = small, poorly fitted or top-dose-only effect, or another doubt; inactive = no such curve, though single readings can be large; an effect the other way counts as inactive or inconclusive.

SMILES	IP6K1 inh	SNCA viab count	SNCA expr inh	KDM5B inh
COc1ccc(-c2ccc3c(c2)C(=O)N2C[C@@H](NS(=O)(=O)c4ccc(F)cc4)C[C@H]2C(=O)N3)c(OC)c1	0	u	u	35µM*
O=C1CC2(CCN(CC3CC3)CC2)Oc2ccccc21	9	1%[87.6 µM]	u	32µM*
COCc1ccccc1-c1nccc2c(=O)cc(-c3cnn(C)c3)oc12	-22	10%[87.6 µM]	0%[87.6 µM]	35µM*
Cn1c(=O)c2c(-c3ccccc3)n(CCCO)cc2n(C)c1=O	2	-14%	48%	u
COCCCn1c(=O)c(C(=O)N2CCN(C(=O)COC)CC2)nc2cccnc21	-9	2%	9%	x
Cc1ccc(-c2cn3cc(C(=O)NCc4cccs4)nc3s2)cc1	25	6%[87.6 µM]	125%[87.6 µM]	x
O=C(Nc1ccc(C(=O)N2CCCCC2)cc1)c1nsc2ccccc12	14	-19%	10µM*	i
CCCNC(=O)COC(=O)c1ccc2nc(C)c(C)nc2c1	x	x	x	i
Cc1ccc(-c2ccc3nnc(CNC(=O)c4nccc5ccccc45)n3n2)cc1	-7	-9%	17%	32µM*
CCCOc1c(Cl)cc(/C=C/C(=O)c2ccc(O)c(OC)c2)cc1OCC	x	x	x	i
CC(C)c1noc(-c2cccn3c(CNC(=O)c4ccc(F)cc4Cl)nnc23)n1	-1	0%	-23%	25µM*
COc1ccccc1C(=O)N1CCCn2nc(C)c(-c3ccccc3N3CCCC3)c21	17	-15%[87.6 µM]	-25%[87.6 µM]	13µM*
CCSc1ncc(-c2c(-c3ccccc3)ncn2CC[C@@H](C)CO)cn1	10	-23%	0%	14µM*
O=C(Cn1cnc2ccccc2c1=O)OCC(=O)c1ccc2c(c1)OCO2	x	x	x	i
O=C(c1cncc(N2CCC3(CCCNC3=O)C2)n1)N1CCOCC1 (stereo not drawn)	-4	-3%	10%	u
NC(=O)Cn1ccc2cc(OCC3CCN(C(=O)Oc4ccccc4Cl)CC3)cnc21	-14	0%	20%	28µM*
CCOc1ccc(C(c2c(C)[nH]n(-c3ccccc3)c2=O)c2c(C)[nH]n(-c3ccccc3)c2=O)cc1OC	-30*	u	35%	u
O=C(NCc1csc(-c2cnccn2)n1)C1NCCc2[nH]cnc21 (stereo not drawn)	18	0%	10%	25µM*
COc1ccc(CN2C[C@H](O)C[C@H]2c2nc(-c3cccc(C)c3)no2)c2ccccc12	-13	-7%[87.6 µM]	114%[87.6 µM]	22µM*
O=C(NCc1ccc(F)cc1)c1nc(-c2cccnc2)c2cnccn12	0	3%[87.6 µM]	-9%[87.6 µM]	i
CC1CCCCC1NC(=O)c1cc(-c2ccccc2C(F)(F)F)nc2c1cnn2C (stereo not drawn)	-4	x	x	x
COCCOC1CN(C2CCN(C(=O)c3ccc(OC)cc3)CC2)C12CCCCC2 (stereo not drawn)	3	-6%	-4%	i
CC(C)NC(=O)N[C@H]1CCN2C(=O)c3cc(-c4ccc(Cl)cc4)ccc3NC(=O)[C@H]12	-3	3%[87.6 µM]	24%[87.6 µM]	32µM*
c1csc(CN2Cc3[nH]cnc3C[C@H]2c2nc(-c3ccncc3)no2)c1	7	6%[87.6 µM]	95%[87.6 µM]	28µM*
CN(C)CCN(C)[C@@H]1[C@H](O)[C@H](CO)O[C@@H]1CNC(=O)c1cccc(F)c1	0	2%	8%	i
SMILES	IP6K1 inh	SNCA viab count	SNCA expr inh	KDM5B inh
Cc1noc(C)c1-c1cc2cc(CO)oc2c(NCC2CCOCC2)n1	7	10%[87.6 µM]	41%[87.6 µM]	32µM*
CC(Cc1ccc(Cl)cc1)NC(=O)c1ccc[n+]([O-])c1 (stereo not drawn)	x	x	x	i
CC1(CCCCN2CCOCC2)COc2ccc(C(=O)Nc3cccc(Cl)c3)cc2N1 (stereo not drawn)	4	8%	22%	u
CCOc1ccc(N(CC)C(=O)C(=O)c2c[nH]c3ccccc23)cc1	x	x	x	i
Cc1ccc(-n2ncc(C(=O)Nc3ccc4c(c3)OCO4)c2C2CCN(C(=O)OC(C)(C)C)CC2)cc1	21	-40%	-17%	u
O=C(N[C@H](C1CCNCC1)C1CC(O)C1)c1ccc2nccnc2c1 (stereo partly drawn)	2	7%	-19%	u
COc1ccc(-c2cc3c(=O)n(CCNC(=O)c4c(F)cccc4F)ccn3n2)cc1	3	0%	5%	22µM*
CC(C)(C)c1ccc(S(=O)(=O)NCCO)cc1	x	x	x	i

Screening data deposited in PubChem by National Center for Advancing Translational Sciences (NCATS).
